Experimental data published in PubChem BioAssay AID652054 (National Center for Advancing Translational Sciences (NCATS), 2013).
Screen size: about 360,000 compounds; about 9,100 (2.5%) were called active. Inconclusive results (about 4%) are left out. Many of the other results were omitted from the sample, so actives are more common in it than they were. A number with no mark means an inactive call. No stated cut-off is given here; in the data, active means max response below about -50%; inconclusive means no clear call, values can overlap the other calls; inactive means above that.

What follows are compounds tested against D(3) dopamine receptor (Homo sapiens) (UniProt P35462) (assay: qHTS of D3 Dopamine Receptor Antagonist: qHTS). Settings: D3R cells, DiscoveRx beta-arrestin luminescence, antagonist mode; hits give low values.
Sequence of D(3) dopamine receptor (Homo sapiens) (P35462 whole entry, looked up): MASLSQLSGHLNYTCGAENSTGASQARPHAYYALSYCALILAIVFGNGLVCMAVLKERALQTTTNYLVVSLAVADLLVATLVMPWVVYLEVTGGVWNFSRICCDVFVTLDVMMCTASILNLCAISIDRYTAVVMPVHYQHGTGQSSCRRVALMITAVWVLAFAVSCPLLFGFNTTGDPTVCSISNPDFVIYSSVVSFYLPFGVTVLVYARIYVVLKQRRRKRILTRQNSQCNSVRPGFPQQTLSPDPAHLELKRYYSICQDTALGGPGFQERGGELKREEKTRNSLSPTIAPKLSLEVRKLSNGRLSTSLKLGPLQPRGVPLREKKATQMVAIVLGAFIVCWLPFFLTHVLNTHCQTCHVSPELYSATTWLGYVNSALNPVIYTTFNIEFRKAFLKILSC
Outline: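 Cells expressing the human receptor were seeded at 1500 cells/well, incubated overnight at 37 degrees C in 5% CO2, then exposed to library compounds with dopamine controls for 90 minutes at 37 degrees C before luminescent detection.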
On the % scale 0 is the no-effect control and ±100 the full control effect.

Row | SMILES | max response, negative = inhibition
1 | CCOC(=O)C=Cc1ccc(C(=O)OCC)[nH]1 | 20.2%
2 | CC(=O)Nc1cc(-c2ccccc2N(C)C)cn2c(-c3ccc(F)c(Cl)c3)cnc12 | -55.6% (active)
3 | Cc1ccc(S(=O)(=O)NC(=O)N2CCCN(Cc3ccc(F)cc3)CC2)cc1 | -51.3% (active)
4 | COc1ccc([C@H]2C[C@@H](n3cc(COC(=O)c4ccccc4)nn3)[C@H](O)CN2C(=O)c2cccs2)cc1 | -28.2%
5 | Cc1nnc(SCCCn2c(N3CCCCC3)nc3c2c(=O)[nH]c(=O)n3C)s1 | 17.6%
6 | COc1cc2nnn(-c3ccncc3)c2cc1OC | 28%
7 | CCOC(=O)[C@]12CCCC=C1N(CCC1=CCCCC1)C(=O)[C@H](CC(=O)N1CCOCC1)C2 | -20.5%
8 | COc1cccc(CC2(CO)CCCN(Cc3nc(-c4cccs4)oc3C)C2)c1 (stereo not given) | -116% (active)
9 | O=C(NC(=O)N1CCOCC1)c1ccccc1 | 160%
10 | COc1ccccc1C1=CC(=O)C[C@H](c2ccc(F)cc2)C1 | -18.2%
11 | Nc1ncnc2c1ncn2[C@@H]1O[C@H](CNC(=O)[C@H](N)Cc2cccnc2)[C@@H](O)[C@H]1O | 1.65%
12 | CCCCCC(=O)N1C[C@H](O)[C@@H](n2cc(COC(=O)c3ccccc3)nn2)C[C@@H]1c1ccc(C)cc1 | 8.87%
13 | O=C(Cc1ccc([N+](=O)[O-])cc1)NCCS(=O)(=O)N1CCN(c2ccccc2)CC1 | 3.87%
14 | COc1cccc(CN2CCC(C(=O)NC(c3ccc4c(c3)OCO4)c3ccccn3)CC2)c1 (stereo not given) | -21.6%
15 | CC(=O)Nc1ccc(OCC(O)CN2CCN(c3ccccc3Cl)CC2)cc1 (stereo not given) | -66.4% (active)
16 | C=C1C(=O)[C@]23C[C@H]1CCC2[C@@]1(C)C(C[C@@H]3O)[C@](C)(C(=O)O)CC[C@@H]1O (stereo not given in full) | -16.7%
17 | CCCCc1c(-c2ccc(Br)cc2)ncn1CCc1ccccc1OC | 65.6%
18 | CC(C)c1cc(C(=O)N(C)C2CCCN(Cc3ccccc3F)C2)n(C)n1 (stereo not given) | -9.14%
19 | COc1ccccc1N1CCN(/N=C\C(Br)=C\c2ccccc2)CC1 | -13.9%
20 | CCN1C(=O)[C@@H]2[C@@H]3CN(S(=O)(=O)c4ccccc4C)[C@@H](c4ccc(Cl)cc4)[C@@H]3C(=O)C[C@@H]2C1=O | -17.8%
21 | Cc1c(Cl)cccc1NC(=O)NCCCN1CCCC1=O | -2.4%
22 | CN1CCN(c2ccc([N+](=O)[O-])c(Sc3nc4ccccc4[nH]3)c2)CC1 | -91.8% (active)
23 | CC(=O)NC(c1ccccc1)c1nc(-c2cccc(C(C)C)c2)cs1 (stereo not given) | 20.2%

Row | SMILES | max response, negative = inhibition
24 | O=C(NCCCN1CCCCCC1)C1CC(=O)N(C2CCCC2)C1 (stereo not given) | 10.5%
25 | O=C(Nc1cccc2cccnc12)c1ccc2sc([C@H]3C[C@H](O)[C@@H](CO)O3)nc2c1 | 119%
26 | O=S(=O)(c1ccc(OCC(O)CN2CCN(c3ccccc3Cl)CC2)cc1)N1CCOCC1 (stereo not given) | -73% (active)
27 | COc1cc(CNCCN(C)C)ccc1OCc1c(F)cccc1Cl | -51.3% (active)
28 | N=c1c2c3c(sc2ncn1CCCN1CCOCC1)CCCCC3 | 8.56%
29 | CCCCCn1nnnc1-c1nc2cc3ccccc3cc2[nH]c1=O | -8.12%
30 | CCOC(=O)N1CCN(S(=O)(=O)c2ccc(OC)cc2)CC1 | 3.43%
31 | CN1CCN(CCC(=O)N/N=C/C=C2\N(C)c3ccccc3C2(C)C)CC1 | -23.3%
32 | CCCNC(=O)C[C@@H]1CC[C@@H]2[C@H](COC[C@H](O)CN2C(=O)c2cc(Cl)cc(Cl)c2)O1 | 13.7%
33 | CCCNC(=O)C1(C)CCN1C(=O)C1(c2ccccc2)CC1 (stereo not given) | -7.67%
34 | COc1ccc(C(c2nnnn2C2CCCCC2)N2CCN(c3ccccc3F)CC2)cc1 (stereo not given) | -13.2%
35 | COc1cc(OC)cc(C2=Cc3ccccc3C(CC(=O)c3ccco3)N2c2ccc(-c3cnc(OC)nc3)cc2)c1 (stereo not given) | 41.4%
36 | O=[N+]([O-])c1c(NCCO)cc(Sc2nc3ccccc3s2)c2nonc12 | -81.4% (active)
37 | CCCCCCNS(=O)(=O)c1ccccc1Br | 0%
38 | COc1ccc(-c2cc(-c3ccc(N)cc3)nc(N)c2C#N)cc1OC | 23.8%
39 | Cc1cc(=O)oc2c(C)c(OC(C)C(=O)NC3CCN(Cc4ccccc4)CC3)ccc12 (stereo not given) | 4.52%
40 | CCCNC(=O)C1(C)CCCN(C(=O)c2cccc(OC(C)=O)c2C)C1 (stereo not given) | 9.36%
41 | Cc1ccc(C(=O)Nc2c(-c3ccccc3)[nH][nH]c2=O)cc1 | -20.8%
42 | CC(C)=C(NC(=O)c1ccccc1)C(=O)N/N=C(\C)c1ccccc1O | -73.8% (active)
43 | OC(c1ccc(Cl)cc1)c1ncc(-c2ccc(Cl)cc2)[nH]1 (stereo not given) | 21.5%
44 | CN1CCN(CCNC(=O)Nc2ccc([N+](=O)[O-])cc2)CC1 | -6.94%
45 | NC(=O)c1ccc(CN2CCC(Cc3ccccc3)CC2)cc1 | -23.1%
46 | CC(CNC(=O)c1ccc(Br)o1)NC(=O)c1ccc(Br)o1 (stereo not given) | -72.7% (active)

Row | SMILES | max response, negative = inhibition
47 | O=C(NCCN1CCOCC1)C1CCN(S(=O)(=O)c2ccccc2)CC1 | 31.8%
48 | O=C(COC(=O)c1cccc(Cl)c1Cl)NC1CCCCCC1 | -13.8%
49 | Cc1ccc(NC(=S)N(CCN(C)C)Cc2cccs2)cc1C | -25.3%
50 | CCN(CC)CCNC(=O)c1cc(S(C)(=O)=O)ccc1OC | -60.5% (active)
51 | CCc1nc2c(OCC(N)=O)cccn2c1N(C)C(=O)c1ccc(OC)cc1 | 0%
52 | CC1=NN(c2ccc(Cl)c(C(=O)O)c2)C(=O)/C1=C/c1ccc(-c2ccccc2[N+](=O)[O-])o1 | 8.21%
53 | CN(C)c1ccc(/C=N/Nc2cc(N3CCOCC3)nc(N3CCOCC3)n2)cc1 | -13.4%
54 | Cc1cc2c(cc1C)N1C(=O)c3cc4ccccc4cc3NC(=O)C1C(=O)N2 (stereo not given) | 0%
55 | CCCCN1C[C@H](c2ccc(Br)cc2)[C@@H](CC(=O)Nc2ccc(Br)cc2)C1=O | 24.8%
56 | CC(=O)c1cccc(S(=O)(=O)N2CCC(n3nnc4cc(F)ccc43)CC2)c1 | -14.5%
57 | COC(=O)C[C@@H]1C=C[C@@H](NS(=O)(=O)c2cccc(OC)c2)[C@@H](CO)O1 | 3.79%
58 | CCCOc1ccc(F)cc1-c1cc(C(=O)Nc2ccc(F)cc2)[nH]n1 | 12.6%
59 | COc1ccc(N2CCN(Cc3nnc(-c4ccccc4)o3)CC2)cc1 | 11.3%
60 | COc1ccc2[nH]cc(CCN3C(=O)c4ccc(C(=O)O)cc4C3=O)c2c1 | 11.7%
61 | CCOc1ccc(C(=O)NC2CCN(S(=O)(=O)CC)CC2)cc1 | 8.12%
62 | CCS(=O)(=O)c1ccc(O)c(NC(=O)COc2ccc(Cl)cc2)c1 | 0.528%
63 | COc1ccc(C2CC(c3cccc(OC)c3)=NN2c2ccc(S(N)(=O)=O)cc2)cc1 (stereo not given) | 17.8%
64 | O=C(COC(=O)c1ccccc1)c1ccc2c(c1)OCCO2 | -5.24%
65 | COc1ccc(Cl)cc1-c1cc(C(=O)Nc2cc(OC)c(OC)c(OC)c2)[nH]n1 | 106%
66 | CC(=NNC(N)=O)C1CC2CCC1CC2 (stereo not given) | 16.7%
67 | C[C@H](CO)N1C[C@H](C)[C@@H](CN(C)C(=O)c2cnccn2)Oc2ncc(Br)cc2C1=O | -23.4%
68 | CC[C@]12c3[nH]c4ccc(Cl)cc4c3CCN1C(=O)[C@@H](CC(=O)NCCN1CCOCC1)C[C@@H]2C(=O)N1CCN(C(=O)C2CC2)CC1 | 6.27%
69 | C[C@H](CO)N1C[C@H](C)[C@@H](CN(C)C(=O)C2CCCCC2)OCc2cnnn2CCCC1=O | -18.3%

Row | SMILES | max response, negative = inhibition
70 | CC[C@]1(C(=O)OC)[C@H]2C(=O)N(Cc3ccccc3)C(=O)[C@H]2[C@H]2CN=C(SCc3ccc(Cl)cc3)N21 | -3.9%
71 | Cc1nnc(NC(=O)CCCOc2ccccc2)s1 | 14.4%
72 | COc1cccc(C(O)c2ncc(-c3ccc4ccccc4c3)[nH]2)c1 (stereo not given) | 38.7%
73 | COC(=O)Cn1c2ccc(C)cc2c2nc(C)sc21 | -14.2%
74 | CCC1NC(=O)c2cccnc2-n2c1nc1ccc(C)cc1c2=O (stereo not given) | 16.9%
75 | COc1ccc(N)cc1NC(=O)CN1CCOCC1 | 60.4%
76 | O=C(NCc1ccccc1)C1c2ccccc2OCC(=O)N1CCCN1CCOCC1 (stereo not given) | 0.216%
77 | Cc1cc(C)nc(N(C#N)CC(=O)Nc2ccccc2)n1 | -15.5%
78 | COc1cc2[nH]c(=O)n(Cc3ccc(C(=O)NC4CCN(Cc5ccccc5)CC4)cc3)c(=O)c2cc1OC | -79.7% (active)
79 | Cc1nn(CCOc2ccccc2)c(=O)n1-c1ccccc1F | -0.664%
80 | COc1cccc(-c2cnc3c(NC(C)=O)cc(-c4cccc(NC(C)=O)c4)cn23)c1 | 43.1%
81 | CN(c1cccc(NC(=O)c2ccc(CN3CCc4ccccc4C3)cc2)c1)S(C)(=O)=O | -69.7% (active)
82 | Cc1ccc(-c2ccc(C3=CC(=O)CC(C)(C)C3=O)cc2)cc1 | 4.58%
83 | COc1ccc(C2=Nc3ccccc3NC(=O)C2N(C(=O)c2cc3ccccc3[nH]2)c2ccccc2)cc1 (stereo not given) | -13.2%
84 | COc1ccc(CC(N)c2csc(NC(=O)NC(c3ccccc3)c3ccccc3)n2)cc1 (stereo not given) | -20.6%
85 | CCOc1ccccc1NC(=O)CCN1CCN(S(=O)(=O)c2ccc(OC)cc2)CC1 | 38.4%
86 | Cc1cc(OCCCN2CCN(Cc3ccccc3)CC2)ccc1[N+](=O)[O-] | -14.9%
87 | CC(C)Oc1cc(F)ccc1-c1cc(C(=O)Nc2cccc(Cl)c2)[nH]n1 | 0%
88 | COc1ccc(C(CNC(=O)c2cccnc2SC)N2CCOCC2)cc1 (stereo not given) | -18.5%
89 | Oc1ccccc1/C=N/n1c(-c2cccs2)n[nH]c1=S | -79.6% (active)
90 | Cc1cccc(-n2c(O)c(C=Nc3ccccc3N)c(=O)[nH]c2=O)c1 | -114% (active)
